Tau fibril FP – blocks human tau fibril formation measured by polarization. P10636. K18 P301L tau heparin fibrillization, Alexa594 FP, 6 h. Potency, µM (top dose mostly 57.7 µM), inactives show at the top dose activity, negative = inhibition, actives largely listed as inhibitors. actives 0.39% (n = 280,000). AID 1468; further: potency means the concentration at half of the fitted maximal effect; nearly all actives have a fitted effect of over 55% in size
Target sequence (P10636 561-689 P618L limits assumed): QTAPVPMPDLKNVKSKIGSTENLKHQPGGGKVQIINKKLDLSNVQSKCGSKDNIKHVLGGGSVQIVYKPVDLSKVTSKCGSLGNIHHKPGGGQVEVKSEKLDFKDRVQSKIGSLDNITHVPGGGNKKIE
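Heparin (20 uM) drove fibril formation of recombinant tau K18 P301L, 15 uM unlabeled with 0.24 uM Alexa 594 label, for 6 hr at 37 C in 100 mM sodium acetate pH 7. Fluorescence polarization (555/632 nm) read 1 hr after 30 uM ThT.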
FBPA coupling cs – inhibits coupling enzyme system, counter-screen for aldolase hits; coupling enzyme system counterscreen, AmpLite Red fluorescence; activity change, negative = inhibition, % at 58.2 µM, hits read low; actives 0.67% (n = 290,000); AID 2472; in the data active means activity change below about -30%
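Coupling enzymes only (glyceraldehyde-3-phosphate) + compound, at 57.5 uM final, 10 min RT; add substrate/coupling/AmpLite Red mix, 20 min RT; fluorescence ex 525/em 598 nm. Actives flag coupling-system interference.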
Sfp PPTase inh – Sfp phosphopantetheinyl transferase inhibition | Q9F4F7 | Biochemical Sfp PPTase activity, qHTS | Potency, µM, for the others: largest response in the series, negative = inhibition, hits mostly inhibitors | actives 3.5% (n = 310,000);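 further: the enzyme is Sfp with the accession as filed and its product quenches rhodamine fluorescence; potency means the concentration at half of the fitted maximal effect; 0% = enzyme reaction without inhibitor and -100% = no enzyme wells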
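Reaction rates are the 30-min fluorescence difference (ex 525, em 598 nm) in wells containing 15 nM Sfp, 5 uM rhodamine-CoA and 12.5 uM BHQ-2-YbbR at pH 7.6 with 10 mM MgCl2.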
Tau ThT inhib – blocks human tau fibril formation measured by thioflavin T; actives 2.1% (n = 270,000); AID 1460; Potency, µM (titrated, usually from 57.4 µM), without a hit: at the highest dose activity, negative = inhibition, usual class: inhibitors; recombinant tau K18 P301L, heparin-induced fibrillization, ThT fluorescence; further: potency means the concentration at half of the fitted maximal effect; nearly all actives have a fitted effect of over 55% in size
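In this qHTS, human K18 P301L tau is incubated with compound and heparin for 6 hr at 37 C, and Thioflavin T fluorescence then reports fibril load.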
Tau fluor cs – counter-screen for tau fibril formation inhibitors. actives 0.93% (n = 280,000). Potency, µM (highest dose often 57.7 µM), for inactives: at the highest dose activity change, negative = decrease. AID 1463. tau K18 P301L (four-repeat tau fragment) Alexa594 fluorescence, heparin fibrillization; further: potency means the concentration at half of the fitted maximal effect; nearly all actives have a fitted effect of over 55% in size
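Human K18 P301L tau (15 uM unlabeled plus 0.24 uM Alexa 594-labeled, final) in 100 mM sodium acetate pH 7 was mixed with compound and 20 uM heparin and incubated 6 hr at 37 C.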
An asterisk follows results filed as active; ? = inconclusive; . = no result shown; [ ] = dose if it differs, or a comment. This is a sample that favours compounds with a hit; in the whole collection about 5.2% have one here. Unless noted, the call rests on the fitted dose curve; in most records, active means well fitted curve in the direction sought with a large enough effect; inconclusive means small, poorly fitted or top-dose-only effect, or another doubt; inactive means no such curve, though single readings can be large; an effect the other way counts as inactive or inconclusive. Unless noted, on the % scale 0 is the no-effect control and ±100 the full control effect.

SMILES | Tau fibril FP | FBPA coupling cs | Sfp PPTase inh | Tau ThT inhib | Tau fluor cs
CC1CC(=O)N(CC(=O)Nc2ccc(OC(F)(F)F)cc2)c2ccccc2S1 (stereo not drawn) | 4% | . | . | -1% | -22%
CCN(CC)C(=S)S | . | . | 45µM* | . | .
Brc1ccc(-c2cn3c(n2)CCc2ccc4cccnc4c2-3)cc1 | 1% | -31* | ? | ? | -18%
Cc1ccc(SC2=C(Sc3ccc(C)cc3)C(=O)c3ccccc3C2=O)cc1 | 14µM* | -30 | 7.1µM* | 3.2µM* | 2.5µM*[quencher]
COc1cc(/C=C(\C#N)c2nc(-c3cc4ccccc4oc3=O)cs2)ccc1O | 4% | 2 | 8% | 3.5µM* | ?
COc1ccc(C2C(C#N)=C(N)Oc3cc(C)n(Cc4ccco4)c(=O)c32)cc1 (stereo not drawn) | -1% | -3 | 32µM* | 3% | -6%
CCCCCS(=O)(=O)CCCCCCCCCCn1c(-c2ccc(O)cc2)c(C)c2cc(O)ccc21 | ? | 2 | 44% | ? | 7.9µM*[quencher]
NS(=O)(=O)c1ccc(NC(=S)N2CCN(c3ccccc3Cl)CC2)cc1 | -12% | 2 | 25% | -8% | -15%
CC1CCCCC1NCC(=O)Nc1ccccc1-c1ccccc1 (stereo not drawn) | 1% | 4 | 79µM* | -14% | -7%
COc1ccc(Cl)cc1NC(=O)Cn1c2ncccc2c(=O)n1-c1ccc(C)c(C)c1 | 0% | . | . | 5% | -1%
COc1cc(/C=C/C(=O)c2c(O)cc(C)oc2=O)cc(OC)c1O | -14% | 1 | -23% | 28µM* | ?
COC(=O)C1=C(O)/C(=C\c2cc(C)n(-c3ccc(F)cc3)c2C)N=C1C | 0% | -30 | ? | ? | -23%
CC(C)C(=O)N1CCN(c2ccc([N+](=O)[O-])c(NC(C)c3ccccc3)c2)CC1 (stereo not drawn) | 2% | -11 | -11% | 16µM* | -24%
CCc1nc2ccc(C(=O)NCCc3ccco3)cc2nc1CC | . | 4 | -8% | . | .
S=c1[nH]nc(-c2cc(-c3ccco3)[nH]n2)n1-c1ccccc1 | 0% | 0 | 89µM* | -5% | -6%
Cc1cc(C)c2nc(N(CCN(C)C)C(=O)c3ccc4ccccc4c3)sc2c1 | . | 1 | 56µM* | . | .
O=C(CCn1cnc2onc(-c3ccc(F)cc3)c2c1=O)Nc1cccc(C(F)(F)F)c1 | 22µM* | . | . | 14% | ?
COc1ccc(/C=N/Nc2ccc(C(=O)O)cc2)cc1OC | -3% | -1 | 5% | ? | -7%
CC1CC(C)CN(CCOCCSc2ccc(Cl)cc2)C1 (stereo not drawn) | -4% | -4 | 56µM* | 9% | 1%
CCc1ccc2occ(CC(=O)NCc3ccccc3)c2c1 | 2% | . | . | -8% | -17%
O=S(=O)(NCC(Nc1ccc(Cl)cc1)c1ccccc1)c1ccccc1 (stereo not drawn) | -2% | -1 | 34% | 8% | 8.9µM*[quencher]
CC(CNC(=O)c1cncc(O)c1)NC(=O)c1cncc(O)c1 (stereo not drawn) | -1% | -9 | 79µM* | -5% | 8%
CCN(C(=O)CSc1nc2ccccc2n1CC(=O)Nc1ccccc1C)c1ccccc1 | 1% | . | . | -11% | -16%
Cc1cccc(N2CCN(C(=O)c3ccc4c(c3)NC(=O)C(CSCc3cccc(F)c3)N4)CC2C)c1 (stereo not drawn) | . | . | 56µM* | . | .
Cc1ccc(O)c(C=Nc2cc(C)ccc2O)c1 | -3% | -4 | -8% | ? | -10%
SMILES | Tau fibril FP | FBPA coupling cs | Sfp PPTase inh | Tau ThT inhib | Tau fluor cs
Cc1cccc(CNC(=O)Cc2ccc(NC(=O)N3CCCCc4ccccc43)cc2)c1 | 1% | . | . | -11% | -4%
N#C/C(=C\c1ccc(C(=O)O)cc1)c1nc2sc3c(c2c(=O)[nH]1)CCCC3 | -8% | 4 | -13% | 14µM* | ?
COc1ccc(/C=C2/C(=O)ON=C2C)cc1Cl | . | 3 | 79µM* | . | .
COc1ccc(C(=O)N2CCCC(CCC(=O)NCc3ccc(F)c(F)c3)C2)o1 (stereo not drawn) | 3% | -3 | 56µM* | -5% | -7%
CCN(CC)C(=O)CC(c1ccc(OC)cc1)c1c(OC)cc(OC)c2c(-c3ccccc3)cc(=O)oc12 (stereo not drawn) | . | 0 | -9% | . | .
Cc1cc(-c2ccc(N=Nc3c(S(=O)(=O)O)cc4cc(S(=O)(=O)O)cc(N)c4c3O)c(C)c2)ccc1N=Nc1c(S(=O)(=O)O)cc2cc(S(=O)(=O)O)cc(N)c2c1O | . | . | 11µM* | . | .
Cn1c(-c2c(N)n(CCc3ccccc3)c3nc4ccccc4nc23)nc2ccccc21 | 9% | -3 | -9% | ? | 13µM*[quencher]
Cc1ccc(/C=C(\C#N)C(=O)Nc2ccc(Br)cc2)o1 | ? | . | . | -8% | -2%
Nc1nc(N)c(S(=O)(=O)c2ccccc2)c(Nc2ccc(Br)cc2)n1 | 32µM* | . | . | -9% | ?
CC(C)(C)c1csc(NNC(=O)c2ccc(Cl)cc2)n1 | -3% | 0 | 45µM* | . | -13%
c1ccc(Nc2nc(-c3ccoc3)nc3ccccc23)cc1 | . | 0 | -18% | . | .
CC(=O)c1ccc(NC(=O)CNCC(c2ccccc2)N(C)C)cc1 (stereo not drawn) | 1% | -4 | 79µM* | -10% | -9%
COc1ccc(N=Cc2oc3ccc4ccccc4c3c2O)cc1 | 12% | -2 | -6% | ? | -20%
COc1ccc(CNC(=O)c2ccc3c(c2)N(Cc2c(F)cccc2Cl)C(=O)CS3)cc1 | -8% | . | . | -12% | -29%
COC(=O)C1(C(=O)OC)CC2=CCC3C(=O)N(c4ccccc4)C(=O)C3C2Cc2ccccc2[C@@H]1C[N+](=O)[O-] (stereo partly drawn) | -1% | 0 | 4% | -1% | -3%
CCOC(=O)c1sc(NC(=O)c2nc(SCC)ncc2Cl)c(C(=O)OCC)c1C | -7% | . | . | -14% | -17%
C=CCSC1=C(C#N)C(c2ccccc2C)CC(=O)N1 (stereo not drawn) | -6% | 2 | ? | -6% | -3%
Cc1cc(C)c2c(=O)n(CC(=O)Nc3ccc(Br)c(C)c3)sc2n1 | ? | 5 | 3.2µM* | ? | ?
CC1=C(C(=O)Nc2ccccc2)C(c2cccnc2)n2nc(SCc3ccccc3Cl)nc2N1 (stereo not drawn) | -12% | . | . | 6% | 0%
CC(O)c1cccc2cc(C(O)CNC(C)(C)C)oc12 (stereo not drawn) | . | 0 | 7% | . | .
CC(=O)c1sc(NC(=O)CCNC(=O)c2ccco2)nc1-c1ccccc1 | . | . | -1% | . | .
OC/C=C/c1ccccc1 | . | . | 14% | . | .
CC1Cc2cc(S(=O)(=O)CCC(=O)NCc3ccccc3Cl)ccc2N1C(=O)C1CC1 (stereo not drawn) | 2% | . | . | 6% | 1%
Nc1c(C(=O)O)sc2nc(-c3ccccc3)c3c(c12)CCCC3 | -9% | 12 | 35µM* | ? | -19%
CC(=O)N/C(=C\c1ccccc1)C(=O)OCc1ccccc1 | . | 1 | -3% | . | .
COc1cc(NC(=O)c2cc(-c3cccc(Cl)c3)on2)c(OC)cc1Cl | ? | . | . | -3% | -13%
CNC(=O)N(O)C1N(/N=C/c2ccc(C)cc2)C(=S)SC1(C)C (stereo not drawn) | . | 0 | -7% | . | .
COC(=O)[C@@H]1OC(c2ccccc2)O[C@H]1C(=O)OC | . | -2 | 2% | . | .
COc1cnc(-c2ccccn2)nc1N(C)C | -11% | -10 | 16µM* | ? | -2%
COc1ccc(CN2CCN(Cc3ccc(C(F)(F)F)cc3)CC2)c(OC)c1 | . | -1 | 71µM* | . | .

Compound activity: PubChem, National Center for Advancing Translational Sciences (NCATS)
